These results are taken from PubChem BioAssay (NCATS).

A number with no mark means an inactive call. Results filed as inconclusive are left out. Calls of active or inactive are those of the source. Calls come from the whole dose curve; as a rule, active = well fitted curve in the direction sought with a large enough effect; inconclusive = small, poorly fitted or top-dose-only effect, or another doubt; inactive = no such curve, though single readings can be large; an effect the other way counts as inactive or inconclusive.

Assay [1] is described as follows: qHTS to identify inhibitors of the type 1 interferon - major histocompatibility complex class I in skeletal muscle: primary screen against the NCATS Pharmaceutical Collection (AID 1347407).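 Note: luminescence of HiBiT knocked into endogenous HLA-B as interferon-induced MHC class I level.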 The method in brief:
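Compounds […] were added to CRISPR-engineered HLA-B-HiBiT C25cl48 human myoblasts with 4.0 ng/ml IFN-beta. After 24 hrs at 37 C, cells were lysed and HiBiT luminescence measured.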
(Quantitative high-throughput screening tests each substance at several concentrations.)

Assay [2] in a line: qHTS to identify inhibitors of the type 1 interferon - major histocompatibility complex class I in skeletal muscle: primary screen against the NCATS Mechanism Interrogation Plate v5.0 (MIPE) Libary (AID 1347411). Note: nearly all actives have a fitted effect of over 65% in size. The method in brief:
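Luminescence from CRISPR HiBit-tagged endogenous HLA-B in human myoblasts reported MHC class I level after 24 h of IFN-beta (4 ng/ml) plus compound. Compounds ran as 11-point 1:3 series, top 46 uM final.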

Assay [3] concerns the target Protein phosphatase 1D (Homo sapiens) (UniProt O15297). The experiment in a line: RapidFire Mass Spectrometry qHTS Assay for Modulators of WT P53-Induced Phosphatase 1 (WIP1) (AID 1347424). Note: potency is the fitted concentration of half-maximal effect. In outline:
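RapidFire MS readout of dephosphorylated VEPPL-S-QETFS product, with 1 uM isotope-labelled peptide standard. Reaction: 10 nM WIP1, 2 uM phosphopeptide substrate, 5 min, room temperature, after 1 h compound preincubation; stopped with 0.5% formic acid.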

Assay [4] has the same target. The experiment in a line: Rhodamine-PBP qHTS Assay for Modulators of WT P53-Induced Phosphatase 1 (WIP1) (AID 1347425). In outline:
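Read-out: Rhodamine-PBP fluorescence (ex 525/em 598 nm) for released Pi, read each minute for 11 min after adding 10 uM VEPPL-pS-QETFS; signal taken as f1 minus pre-substrate f0. Enzyme 5 nM WIP1 with 1 hr room-temperature compound preincubation.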

Assay [5] can be described thus: Primary qHTS for inhibitors of La Crosse Virus (LACV) - induced cell death in SH-SY5Y cells (AID 1508616).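 Note: top concentration of the series differs between compounds; higher means more rescue of cells from virus-induced death.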 The method in brief: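 Rescue of virus-induced death was read as ATPLite luminescence after 6 days at 37C, scaled between DMSO wells with LACV and without virus. Cells were SH-SY5Y, 6000/well, infected at 0.01 MOI after compound addition.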
For assay [6], the system named is Zika virus NS2B-NS3 protease (linked construct). The experiment in a line: Primary screen NINDS Rhodamine qHTS for Zika virus inhibitors (AID 1347160). Note: nearly all actives have a fitted effect of over 55% in size. In outline:
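Aprotinin served as in-plate control. Conditions: 25 nM linked NS2B-NS3, pH 8.0 Tris buffer, titrated compounds, 15 min preincubation and 15 min reaction with 1.5 microM Rhod110 substrate at room temperature.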

Assay [7] in a line: ZIKV-mCherry secondary qHTS for Zika virus inhibitors (AID 1347158). Note: top concentration of the series differs between compounds. In outline: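 Percent infection is the share of Hoechst-identified Vero nuclei with mCherry signal above 450 RFU (3 SD over negative controls). Cells were infected with recombinant ZIKV-mCherry at MOI 1 after compound addition and imaged 48–72 h later.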
Assay [8] is described as follows: Confirmatory screen NINDS Rhodamine qHTS for Zika virus inhibitors (AID 1347161). Note: potency is the fitted concentration of half-maximal effect; nearly all actives have a fitted effect of over 60% in size. In outline: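 Purified NS2B-NS3 protease with the NS2B hydrophilic domain joined by a flexible linker (25 nM) in 10 mM Tris-HCl pH 8.0, 0.01% Tween 20, preincubated 15 min at RT with compound; Rhodamine110 peptide substrate 1.5 µM; fluorescence change over 15 min; 4-parameter Hill fit.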

Assay [9] in a line: Vero cells viability qHTS for Zika virus inhibitors (AID 1347167). In outline: (§1)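 qHTS titration; 24-48 h compound exposure, 37 degrees C/5% CO2; DMEM, 4% FBS; CellTiter Glo ATP luminescence.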
Assay [10] in a line: HepG2 cells viability qHTS for Zika virus inhibitors (AID 1347168). The method in brief:
as §1

Assay [11] deals with Zika virus NS2B-NS3 protease (linked). The experiment in a line: 384 well plate NINDS AMC confirmatory qHTS for Zika virus inhibitors (AID 1347163). Note: potency is the fitted concentration of half-maximal effect; nearly all actives have a fitted effect of over 50% in size. In outline:
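Fluorescence at 355/460 nm was read after 25 minutes of cleavage of 30 microM Ac-VKTGKR-AMC at room temperature, in the dark. Before substrate addition, compounds (up to 1 mM final) sat ~15 minutes with 5, 30 or 60 nM linked protease. Signals were normalized to no-enzyme and no-inhibitor wells.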

Assay [12] deals with Zika virus NS2B-NS3 protease (linked construct). The experiment in a line: 384 well plate NINDS Rhodamine confirmatory qHTS for Zika virus inhibitors (AID 1347164).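 Note: fluorescence from protease cleavage of Ac-LKRR-rhodamine 110 substrate; potency is the fitted concentration of half-maximal effect; nearly all actives have a fitted effect of over 65% in size.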 The note with it: rhodamine-110 peptide substrate fluorescence. In outline:
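Fluorescence at 485/538 nm was measured 25 minutes after adding 10 microM Ac-LKRR-Rd substrate, in the dark at room temperature. The protease (5, 30 or 60 nM final) had been preincubated ~15 minutes with compound; aprotinin as control.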

The subject of assay [13] is Zika virus NS2B-NS3 protease (unlinked complex). The experiment in a line: Primary screen GU Rhodamine qHTS for Zika virus inhibitors: Unlinked NS2B-NS3 protease assay (AID 1347159). Note: nearly all actives have a fitted effect of over 60% in size. The method in brief:
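Buffer 10 mM Tris-HCl pH 8.0, 0.01% Tween 20. Unlinked protease 25 nM; compound preincubation 15 min, RT, protected from light. Substrate Rhod110, 1.5 microM; ~15% conversion in 15 min.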

For assay [14], the target named is Lysine-specific demethylase 5B (Homo sapiens) (UniProt Q9UGL1). The experiment in a line: Optimization screen for KDM5B Histone Demethylases FDH coupled qHTS against the LOPAC library (AID 1347166). The method in brief: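 KDM5BDeltaAP (200nM final) in 50mM HEPES pH 7.5, 0.01% Tween-20 was preincubated with compound for 10 min at room temperature. A substrate mix of 12.5uM H3K4Me3, 25uM a-ketoglutarate, ascorbate, Fe2+, NAD+ and formaldehyde dehydrogenase was then added. NADH fluorescence (340/450 nm) was read initially and after 30 min.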
Chain of Lysine-specific demethylase 5B (Homo sapiens) (Q9UGL1 whole entry, looked up): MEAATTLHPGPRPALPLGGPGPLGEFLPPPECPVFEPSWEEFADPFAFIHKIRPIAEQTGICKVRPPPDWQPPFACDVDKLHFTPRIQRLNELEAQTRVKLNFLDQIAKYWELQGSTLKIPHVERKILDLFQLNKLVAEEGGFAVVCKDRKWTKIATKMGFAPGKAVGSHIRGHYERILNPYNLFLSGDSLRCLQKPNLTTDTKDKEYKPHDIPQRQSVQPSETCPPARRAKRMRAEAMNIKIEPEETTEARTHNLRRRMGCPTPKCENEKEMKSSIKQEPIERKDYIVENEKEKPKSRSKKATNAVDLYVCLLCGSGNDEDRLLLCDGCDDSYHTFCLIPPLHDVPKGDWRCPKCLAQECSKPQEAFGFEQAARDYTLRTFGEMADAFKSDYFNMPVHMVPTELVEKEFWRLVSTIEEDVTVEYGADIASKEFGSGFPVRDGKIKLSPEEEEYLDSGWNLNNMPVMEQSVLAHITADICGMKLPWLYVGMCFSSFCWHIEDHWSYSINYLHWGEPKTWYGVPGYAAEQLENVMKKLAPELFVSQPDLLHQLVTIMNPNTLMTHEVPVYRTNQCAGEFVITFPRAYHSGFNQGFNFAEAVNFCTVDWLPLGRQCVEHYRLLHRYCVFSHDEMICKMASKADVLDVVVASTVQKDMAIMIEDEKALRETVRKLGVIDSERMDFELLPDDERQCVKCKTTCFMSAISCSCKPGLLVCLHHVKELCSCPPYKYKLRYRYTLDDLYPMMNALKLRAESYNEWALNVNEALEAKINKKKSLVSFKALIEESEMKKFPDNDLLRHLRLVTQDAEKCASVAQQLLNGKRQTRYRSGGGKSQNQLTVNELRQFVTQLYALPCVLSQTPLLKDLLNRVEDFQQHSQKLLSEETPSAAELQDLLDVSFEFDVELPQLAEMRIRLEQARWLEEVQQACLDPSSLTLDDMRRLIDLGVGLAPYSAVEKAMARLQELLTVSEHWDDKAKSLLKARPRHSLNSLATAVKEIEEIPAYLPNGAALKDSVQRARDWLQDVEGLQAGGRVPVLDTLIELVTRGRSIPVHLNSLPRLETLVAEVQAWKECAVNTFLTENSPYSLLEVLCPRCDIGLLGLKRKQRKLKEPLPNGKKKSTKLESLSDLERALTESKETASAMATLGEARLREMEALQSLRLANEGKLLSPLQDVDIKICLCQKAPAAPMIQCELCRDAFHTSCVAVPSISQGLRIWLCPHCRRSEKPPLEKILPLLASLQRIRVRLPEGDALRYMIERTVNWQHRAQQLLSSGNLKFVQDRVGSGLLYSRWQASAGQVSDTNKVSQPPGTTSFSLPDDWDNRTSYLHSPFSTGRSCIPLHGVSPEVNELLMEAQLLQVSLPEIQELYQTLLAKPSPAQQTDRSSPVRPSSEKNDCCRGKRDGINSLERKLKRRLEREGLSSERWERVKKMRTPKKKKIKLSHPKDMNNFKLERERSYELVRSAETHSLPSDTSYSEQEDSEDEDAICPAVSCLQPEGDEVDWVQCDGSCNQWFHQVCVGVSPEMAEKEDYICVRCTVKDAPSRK

Assay [15] in a line: qHTS to identify inhibitors of the type 1 interferon - major histocompatibility complex class I in skeletal muscle: primary screen against the NCATS LOPAC collection (AID 1347405).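 Note: lytic HiBiT luminescence reporting HLA-B protein level.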 The method in brief:
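After 24 h at 37 C with compounds (7-point, 1:4.3 dilutions, 46 uM top final) plus 4 ng/ml IFN-beta, luminescence from lytic HiBiT detection was measured. HLA-B*08:01 in C25cl48 myoblasts carried an endogenous C-terminal HiBiT tag; medium lacked dexamethasone.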

The nature of assay [16]: qHTS for inhibitors of adenylyl cyclases using a fission yeast platform: a pilot screen against the NCATS LOPAC library (AID 1347410). In outline:
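GFP from fbp1-GFP reporter, read by Acumen laser cytometry, indicates AC inhibition in fission yeast expressing AC9, GNAS and PDE4D2. Cells grown 18 h in the dark at 30C with compounds, final up to 57 uM.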

Assay [17] in a line: Validation qHTS assay for inhibitors of Activation Induced Cytidine Deaminase (AID): UDG Counterscreen signal (AID 1347427). In outline: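 Fluorescence at 560 nm excitation, 665 nm emission reports UDG signal after 250 mM NaOH (2x) addition and 30 min. Enzymes (AID 1 uM, UDG 2 U/mL, at 4/3x) preincubated 10 min with compound, then 4 h with 4x 250 nM DJC20/DJC23 substrate at room temperature.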

The target of assay [18] is Single-stranded DNA cytosine deaminase (Homo sapiens) (UniProt Q9GZX7). The experiment in a line: Validation qHTS assay for inhibitors of Activation Induced Cytidine Deaminase (AID): AID signal (AID 1347429). The method in brief:
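Compounds (final up to 114 uM) preincubated with AID plus UDG; 250 nM DJC20/DJC23 substrate mix (4x stock) added, 4 hr at room temperature, then NaOH, 30 min. Read 1 fluorescence at 540 nm excitation, 590 nm emission.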

Chain of Protein phosphatase 1D (Homo sapiens) (O15297 whole entry, looked up): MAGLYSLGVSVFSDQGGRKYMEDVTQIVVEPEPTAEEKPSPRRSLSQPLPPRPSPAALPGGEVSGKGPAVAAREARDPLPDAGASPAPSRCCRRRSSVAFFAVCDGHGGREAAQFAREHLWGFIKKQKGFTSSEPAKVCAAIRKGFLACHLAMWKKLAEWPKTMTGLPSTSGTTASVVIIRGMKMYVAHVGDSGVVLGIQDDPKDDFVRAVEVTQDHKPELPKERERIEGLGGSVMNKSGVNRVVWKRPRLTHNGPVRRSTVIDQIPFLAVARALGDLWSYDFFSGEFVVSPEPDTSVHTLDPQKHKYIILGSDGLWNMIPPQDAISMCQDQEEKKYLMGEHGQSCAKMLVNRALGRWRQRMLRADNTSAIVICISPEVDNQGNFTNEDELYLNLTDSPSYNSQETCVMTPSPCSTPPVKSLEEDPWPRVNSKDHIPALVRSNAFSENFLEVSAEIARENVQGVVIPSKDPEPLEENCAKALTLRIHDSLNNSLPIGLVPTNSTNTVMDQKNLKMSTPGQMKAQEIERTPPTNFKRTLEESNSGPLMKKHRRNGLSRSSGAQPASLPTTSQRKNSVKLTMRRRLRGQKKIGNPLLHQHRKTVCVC
Chain of Single-stranded DNA cytosine deaminase (Homo sapiens) (Q9GZX7 whole entry, looked up): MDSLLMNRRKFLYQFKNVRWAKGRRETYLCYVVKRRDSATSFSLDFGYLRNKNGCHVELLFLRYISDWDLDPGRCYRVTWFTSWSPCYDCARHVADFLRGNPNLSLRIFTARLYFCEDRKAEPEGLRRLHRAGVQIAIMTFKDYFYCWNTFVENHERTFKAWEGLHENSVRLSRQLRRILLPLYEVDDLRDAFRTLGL

`Cc1ccc(-c2ncc(Cl)cc2-c2ccc(S(C)(=O)=O)cc2)cn1`: the Potency result in [1], in [2] and in assay [3] was “inactive” throughout. The outcome in [4] and in assay [5] was inactive.

On to `CCCCCCCCCCCCCCCC(=O)O`, for which the Potency result in assay [1] and in assay [3] was “inactive” each time. In addition, the molecule was called inactive in assay [4].

For the molecule `CCOC(=O)[C@H](CCc1ccccc1)N[C@@H](C)C(=O)N1[C@H](C(=O)O)C[C@@H]2CCC[C@@H]21`, the Potency entry in assay [1], in assay [2] and in assay [3] was “inactive” each time. For the same molecule, the molecule was classed as inactive in assay [4] and in [5].

`O=C1[C@H](CC[C@H](O)c2ccc(F)cc2)[C@@H](c2ccc(O)cc2)N1c1ccc(F)cc1`: the molecule was called inactive in [6], in assay [4] and in assay [5]. In addition, the Potency result in assay [1] and in assay [2] was “inactive” throughout.

As to `CC1(COc2ccc(CC3SC(=O)NC3=O)cc2)CCCCC1` (stereo not drawn), the call in [7], in assay [9] and in [5] was inactive. Besides, the Potency in assay [8] is 3.11 µM (active). Also, the Potency entry in [10] and in [1] was “inactive” in each case.

On to `CCc1oc2ccccc2c1C(=O)c1cc(Br)c(O)c(Br)c1`, for which the Potency in assay [8] is 1.75 µM (active); in assay [11], 79.4 µM (active); in assay [12] it was 28.2 µM (active); in [3], 6.31 µM (active). In addition, the call in assay [9] and in [5] was inactive. Also, the Potency entry in [1] was “inactive”.

Consider `O=[N+]([O-])c1ccc(/C=N\O)o1`, for which the Potency result in assay [1] and in assay [3] was “inactive” each time. Moreover, the outcome in [4] was inactive.

As to `C#C[C@]1(O)CC[C@H]2[C@@H]3CCc4cc(OC)ccc4[C@H]3CC[C@@]21C`, the Potency result in assay [1], in [2] and in assay [3] was “inactive” each time. In assay [4], the outcome was inactive.

For `Oc1c(Cl)cc(Cl)c(Cl)c1Cc1c(O)c(Cl)cc(Cl)c1Cl`, the Potency in [8] was 3.55 µM (active); in assay [11], 35.5 µM (active); in [12], 14.1 µM (active); in assay [3], 8.91 µM (active).

Consider `CC[C@]12CCCN3CCc4c(n(c5ccccc45)C(=O)C1)[C@@H]32`, for which the outcome in [13], in [6], in assay [4] and in assay [5] was inactive. Moreover, the Potency entry in [1] and in assay [3] was “inactive” in each case.

For `CC(C)[C@@H]1CC[C@@H](C)CC1=O`, the Potency entry in assay [1] and in [3] was “inactive” each time. For the same molecule, the molecule was called inactive in [4].

Regarding `CCOC(=O)[C@H](CCc1ccccc1)N[C@@H](C)C(=O)N1[C@H](C(=O)O)C[C@H]2CCCC[C@@H]21`, the call in assay [14], in assay [15], in assay [16], in [17], in [18] and in assay [5] was inactive.

`CCOC(=O)[C@@](C)(N)Cc1ccc(O)c(O)c1`: the Potency entry in assay [1] and in assay [3] was “inactive” throughout. Moreover, the result in [4] was inactive.

As to `CC(=O)NC(=O)c1ccccc1O`, the Potency result in assay [1] and in [3] was “inactive” each time. The outcome in [4] was inactive.
